Unmarked numbers belong to inactive results.
Columns and labels:
Settings in all cases: 60 µM; 5 days; temperature: 20 °C
Meloidogyne hapla J2 = test: proportion of mobile M. hapla J2 relative to DMSO control (fraction of DMSO control); higher = more viable, less nematicidal, active = 0.7 or less
Procedure, shortened: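 About 25 M. hapla J2 were added per 96-well well in distilled water, and compound was pinned to 60 µM final (0.6% v/v DMSO). Sealed plates were shaken at 200 rpm for 5 days at 20 °C, then 2 µL 1 M NaOH was added before microscopic mobility scoring. Mobility was divided by the mean of eight DMSO wells on the same plate, and two biological replicates were averaged.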

[1] = test system: Caenorhabditis elegans dauer (daf-2(e1370)); test: proportion of mobile C. elegans dauer larvae relative to DMSO control (fraction of DMSO control); higher = more viable, less nematicidal, active = 0.63 or less; extreme values may be limits of the assay
Procedure, shortened: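 Compound was added by pinning to 60 µM final, giving 0.6% v/v DMSO, in 96-well plates containing about 20 C. elegans dauers per well in liquid NGM. These dauers came from synchronized larvae held on MYOB plates with E. coli OP50 for 48 h at 25 °C. Plates were sealed and shaken at 200 rpm at 20 °C for 5 days. Under a dissection microscope, the proportion of mobile worms was scored relative to DMSO wells, and two biological replicates were averaged.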

Ditylenchus dipsaci = test: proportion of mobile D. dipsaci (mixed stage) relative to DMSO control (fraction of DMSO control); higher = more viable, less nematicidal, active = 0.86 or less; extreme values may be limits of the assay
Procedure, shortened: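 D. dipsaci were grown on pea plants in Gamborg B-5 agar and extracted through a filter funnel into water, and about 20 worms were added per 96-well well in distilled water. Compound was pinned to 60 µM final (0.6% v/v DMSO), and sealed plates were shaken at 200 rpm for 5 days at 20 °C. After 2 µL 1 M NaOH was added, mobile worms were scored microscopically. Mobility was expressed relative to DMSO controls and averaged over two biological replicates.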

Row | Compound | proportion of mobile M. hapla J2 (Meloidogyne hapla J2) | proportion of mobile C. elegans dauer larvae [1] | proportion of mobile D. dipsaci (Ditylenchus dipsaci)
1 | COc1ccc(Cl)cc1-c1noc(COc2ccc(Cl)cc2)n1 | 0.964 | 1 | 1
2 | COc1ccc(-c2nnc(SCc3ccc(C#N)cc3)o2)cc1 | 0.942 | 1 | 1
3 | COc1ccc(-c2nnc(SCc3csc(N)n3)o2)cc1 | 0.941 | 1 | 1
4 | O=C(CSc1nnc(-c2ccccc2)o1)Nc1ccccc1C(F)(F)F | 0.918 | 1 | 1
5 | CC(C)Oc1ccc(-c2nc(-c3ccccc3)no2)cc1 | 0.993 | 1 | 1
6 | Clc1ccc(OCc2nc(-c3ccccn3)no2)c(Br)c1 | 1.04 | 1 | 1
7 | CCCCC(=O)Nc1ccccc1-c1nc(-c2cccnc2)no1 | 1.01 | 1 | 1
8 | Cc1ccccc1OCc1nc(-c2cccc(C(F)(F)F)c2)no1 | 0.946 | 1 | 1
9 | CCCc1ccc(-c2ccc(-c3nc(-c4ccccn4)no3)cc2)cc1 | 0.978 | 1 | 1
10 | CCc1ccc(NC(=O)CSc2nnc(-c3ccco3)o2)cc1 | 0.899 | 1 | 1
11 | Cc1cccc(-c2noc(COc3ccccc3Cl)n2)c1 | 0.894 | 1 | 1
12 | CCOc1cc(-c2nc(-c3ccc(C)nc3OC)no2)cc(OCC)c1OCC | 0.628 (active) | 1 | 1

From the supplement of paper PMC11219838
